According to PubChem BioAssay (NCATS):
Unmarked numbers belong to inactive results. Results filed as inconclusive are left out. Active and inactive are the calls of the source. Unless noted, calls come from the whole dose curve; as a rule, active = well fitted curve in either direction with a large enough effect (not every such curve was filed as active); inconclusive = small, poorly fitted or top-dose-only effect, or another doubt; inactive = flat fitted curve, though single readings scatter.

How the values were obtained:
[1] = target: Lysosomal acid glucosylceramidase (Homo sapiens) (UniProt P04062); assay: Glucocerebrosidase-p2 (AID 348; in the data active = potency below about 10 µM; note: potency is the fitted concentration of half-maximal effect); settings: purified GBA, blue fluorogenic substrate, 40 min
Procedure, shortened: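 Normal human glucocerebrosidase (0.2 nM) with blue fluorogenic substrate (80 uM final) in citrate/phosphate pH 5.9 with 10mM sodium taurocholate, 0.01% tween-20; 40 min RT, NaOH/glycine stop; fluorescence Ex 365/Em 440; AC50 from a titration from 0.6 nM upwards.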

[2] = target: Cytochrome P450 1A2 (Homo sapiens) (UniProt P05177); assay: p450-cyp1a2 (AID 410; calls by dose curve; note: potency is the fitted concentration of half-maximal effect;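 for activity change, negative = inhibition: -100% = full effect of reference inhibitor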); settings: recombinant CYP1A2, luciferin-ME demethylation, luminescence; series mostly up to 57 µM
Procedure, shortened: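 Luminescent demethylation readout: Luciferin-ME (100uM, equal to Km) turned over by 20nM CYP1A2 for 60 min at room temperature after NADPH regeneration addition, following 10 min compound preincubation. Normalization used 57 uM furafylline as full inhibition.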

[3] = NFAT Signaling Pathway (AID 444); settings: Jurkat NFAT-bla M1, carbachol, beta-lactamase ratio, 5 h; at 7.69 µM (top of the series) unless noted;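 note: carbachol stimulus at about its EC50 of 1 µM final; % is set by controls: 0 for no effect and ±100 for the full control effect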
Procedure, shortened: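 Jurkat cells carrying an NFAT-driven β-lactamase reporter and co-transfected muscarinic M1 receptor were treated with compound plus carbachol (1 uM final, an EC50 level) for 5 h at 37 °C. CCF4 loading followed for 1 h at RT; 460/530 nm ratio gave %activity.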

[4] = Stat Signaling Pathway (AID 446); settings: ME-180 SIE beta-lactamase reporter, IL-6 stimulated, 5 h; at 7.69 µM (top of the series) unless noted;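 note: ME-180 cervical cancer cells given 40 pM IL-6 alongside compound; SIE-controlled beta-lactamase reporter measured as 460/530 nm FRET emission ratio; % is set by controls: 0 for no effect and ±100 for the full control effect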
Procedure, shortened: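 FRET read-out (405 nm excitation, 460/530 nm emission) of a beta-lactamase reporter under a STAT-inducible element in ME-180 cervical carcinoma cells. Cells with compound receive 40 pM IL-6 for 5 h. Values are normalised to AC90 stimulation and AC90 JAK-inhibitor controls.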

[5] = target: Glucocorticoid receptor (Homo sapiens) (UniProt P04150); assay: GR-EFC Redistribution (AID 451; calls by dose curve; note: potency is the fitted concentration of half-maximal effect); settings: CHO-K1 GR-EFC translocation, beta-gal luminescence, 2 h
Procedure, shortened: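 CHO-K1 cells stably expressing nuclear-localized β-gal enzyme acceptor and GR fused C-terminally to the enzyme donor fragment; ligand-driven nuclear translocation restores β-gal by complementation. Compounds titrated up to 46 uM final, 2 h at 37 °C; luminescence read.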

[6] = target: Mitogen-activated protein kinase 10 (Mus musculus) (UniProt Q61831); assay: JNK3 AlphaScreen Assay (AID 530); settings: JNK3 lysate, c-Jun phosphorylation; series mostly up to 57.1 µM;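 note: kinase came from lysate of stimulated human HepG2 cells; signal reports phosphorylation of biotinylated GST-cJun 1-79 at Ser73 with 10 µM ATP; % is set by controls: 0 for no effect and ±100 for the full control effect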
Procedure, shortened: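 Phosphorylation of biotinylated GST-cJun(1-79) at Ser73 is measured by AlphaScreen proximity luminescence. Enzyme is JNK3 in HepG2 lysates activated with interleukin-1beta and tumor necrosis factor alpha; ATP is 10 uM final.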

[7] = target: 3',5'-cyclic-AMP phosphodiesterase 4B (Homo sapiens) (UniProt Q07343); assay: qHTS Assay for Inhibitors of PDE-IV (AID 607; active = well fitted activation curve with a large enough effect in the main read-out, with a control signal flat, not every such curve was filed as active; note: % of control where 0% means no effect); settings: HEK293 ACTOne CNG channel cells, membrane potential fluorescence; series mostly up to 22.9 µM
Procedure, shortened: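 Cell-based read-out of cAMP via a modified cyclic nucleotide-gated channel and membrane potential dye (535/590 nm) in HEK293 cells expressing PDE4 endogenously. Compounds tested up to 22.9 uM final; 100 uM RO 20-1724 reference.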

[8] = target: Cytochrome P450 3A4 (Homo sapiens) (UniProt P08684); assay: qHTS Assay for Activators of Cytochrome P450 3A4 (AID 885; active = well fitted curve in the direction sought with a large enough effect; an effect the other way counts as inactive or inconclusive; note: nearly all actives have a fitted effect of over 65% in size; note: potency is the fitted concentration of half-maximal effect); settings: recombinant CYP3A4, Luciferin-PPXE luminescence, 60 min; series mostly up to 57.1 µM
Procedure, shortened: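 Luminescent readout of luciferin formed from 25 uM Luciferin-PPXE (KM level) by 20 nM CYP3A4 in 200 mM KPO4, with 60 min NADPH-driven reaction at room temperature after 10 min compound exposure. Ketoconazole (57 uM) defined 100% inhibition.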

[9] = Primary qHTS for small molecule stabilizers of the endoplasmic reticulum resident proteome: Secreted ER Calcium Modulated Protein (SERCaMP) assay (AID 1508630; active = well fitted curve in the direction sought with a large enough effect; an effect the other way counts as inactive or inconclusive; note: % is set by controls: 0 for no effect and ±100 for the full control effect); settings: SH-SY5Y GLuc-SERCaMP (Gaussia luciferase released on ER calcium loss) secretion, thapsigargin, luminescence; series mostly up to 38.4 µM
Procedure, shortened: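 The SH-SY5Y reporter protocol was run at 3 concentrations up to 38.3 uM (primary) or 11 concentrations (follow-up): 16 h compound, 100 nM thapsigargin for 4 h, then extracellular luciferase luminescence.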

[10] = AP1 Signaling Pathway (AID 357); settings: ME-180 AP-1-bla reporter, EGF-induced, beta-lactamase ratio, 5 h; at 7.69 µM (top of the series) unless noted
Procedure, shortened: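 Read-out was the 460nm/530nm emission ratio (excitation 405nm) after CCF4 loading for 2.5 hours at room temperature. Cells carried an AP-1-driven beta-lactamase reporter, were stimulated with EC50 EGF plus compound for 5 hours, and AC50 values came from titrations.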

[11] = target: Glucocorticoid receptor (Homo sapiens) (UniProt P04150); assay: GR-GFP Redistribution (AID 450;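 active = compounds whose dose series gives a full or clear partial fitted curve of increased nuclear translocation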; note: potency is the fitted concentration of half-maximal effect); settings: U2OS GR-GFP nuclear translocation, laser cytometry, 2 h
[12] = Confirmation and Secondary Assay for Modulators of Hemoglobin Beta Chain Splicing at IVS2 705 locus (AID 930; active = well fitted curve in the direction sought with a large enough effect; an effect the other way counts as inactive or inconclusive;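 note: HeLa cells stably expressing the EGFP-705 splicing reporter; GFP fluorescence per well restored by corrected splicing of the IVS2-705 intron in EGFP; % of control where 0% means no effect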); settings: HeLa EGFP-705 splicing reporter, GFP fluorescence, 48 h; series mostly up to 38.3 µM
Procedure, shortened: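 Secondary splice-site specificity test uses HeLa expressing CMV-driven EGFP interrupted by IVS2-705; cells were treated 2 days at 37C with 500 nM antisense PNA as positive control.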

[13] = target: Ubiquitin carboxyl-terminal hydrolase 1 (Homo sapiens) (UniProt O94782); assay: Inhibitors of USP1/UAF1: Pilot qHTS (AID 504865; active = well fitted curve in the direction sought with a large enough effect; an effect the other way counts as inactive or inconclusive;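 note: rhodamine fluorescence freed from ubiquitin-rhodamine substrate followed over time; top concentration of the series differs between compounds; % is set by controls: 0 for no effect and ±100 for the full control effect; nearly all actives have a fitted effect of over 35% in size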); settings: purified USP1/UAF1, Ub-rhodamine cleavage fluorescence; series mostly up to 54.9 µM
Procedure, shortened: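 In 50mM HEPES pH 7.8 containing 0.5mM EDTA, 1mM TCEP, 0.1 mg/ml BSA and 0.01% Tween-20, 1nM USP1/UAF1 is exposed to compound for 15 min, then Ub-Rho (150nM final) is added and fluorescence is read over time.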

[14] = qHTS Assay for Identification of Small Molecule Agonists for Hypoxia Response Element Signaling Pathway (AID 914; active = well fitted activation curve with a large enough effect in the signal ratio, with a control signal flat, not every such curve was filed as active; the % refers to the signal ratio; note: potency is the fitted concentration of half-maximal effect); settings: ME-180 (cervical carcinoma) HRE-bla reporter, beta-lactamase ratio, CoCl2, 17 h; activation: hits give high values
Procedure, shortened: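 qHTS titration; ME-180 HRE-bla cells; EC50 CoCl2 co-treatment, 17 h at 37 degrees Celsius; CCF4 dye, ex 405nm, em 460nm and 530nm; %Activity from ratio; AC50.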

[15] = target: Cytochrome P450 3A4 (Homo sapiens) (UniProt P08684); assay: qHTS Assay for Inhibitors and Substrates of Cytochrome P450 3A4 (AID 884; active = well fitted curve in the direction sought with a large enough effect; an effect the other way counts as inactive or inconclusive; note: nearly all actives have a fitted effect of over 50% in size; note: potency is the fitted concentration of half-maximal effect); settings: recombinant CYP3A4, Luciferin-PPXE luminescence; series mostly up to 57.1 µM
Procedure, shortened: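 Luminescent readout of luciferin produced by CYP3A4 (20 nM) dealkylation of Luciferin-PPXE, 25 uM (its KM). NADPH-driven reaction ran 60 min at RT after 10 min compound preincubation; data scaled to 57 uM ketoconazole as 100% inhibition.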

Cytochrome P450 1A2 (Homo sapiens), sequence (P05177 whole entry, looked up): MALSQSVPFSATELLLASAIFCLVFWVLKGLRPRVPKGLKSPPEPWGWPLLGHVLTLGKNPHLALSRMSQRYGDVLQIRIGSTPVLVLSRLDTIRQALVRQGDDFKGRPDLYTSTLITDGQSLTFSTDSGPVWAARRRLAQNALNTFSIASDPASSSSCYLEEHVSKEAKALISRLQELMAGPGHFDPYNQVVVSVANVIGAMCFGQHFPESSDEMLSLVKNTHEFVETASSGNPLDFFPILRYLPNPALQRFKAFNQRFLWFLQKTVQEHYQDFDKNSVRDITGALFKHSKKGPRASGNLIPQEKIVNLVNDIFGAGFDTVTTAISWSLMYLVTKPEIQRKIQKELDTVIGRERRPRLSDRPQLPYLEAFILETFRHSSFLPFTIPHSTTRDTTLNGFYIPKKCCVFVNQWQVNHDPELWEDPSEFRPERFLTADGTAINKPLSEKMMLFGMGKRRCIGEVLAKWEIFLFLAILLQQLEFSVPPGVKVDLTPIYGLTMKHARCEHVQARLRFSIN
Ubiquitin carboxyl-terminal hydrolase 1 (Homo sapiens), sequence (O94782 whole entry, looked up): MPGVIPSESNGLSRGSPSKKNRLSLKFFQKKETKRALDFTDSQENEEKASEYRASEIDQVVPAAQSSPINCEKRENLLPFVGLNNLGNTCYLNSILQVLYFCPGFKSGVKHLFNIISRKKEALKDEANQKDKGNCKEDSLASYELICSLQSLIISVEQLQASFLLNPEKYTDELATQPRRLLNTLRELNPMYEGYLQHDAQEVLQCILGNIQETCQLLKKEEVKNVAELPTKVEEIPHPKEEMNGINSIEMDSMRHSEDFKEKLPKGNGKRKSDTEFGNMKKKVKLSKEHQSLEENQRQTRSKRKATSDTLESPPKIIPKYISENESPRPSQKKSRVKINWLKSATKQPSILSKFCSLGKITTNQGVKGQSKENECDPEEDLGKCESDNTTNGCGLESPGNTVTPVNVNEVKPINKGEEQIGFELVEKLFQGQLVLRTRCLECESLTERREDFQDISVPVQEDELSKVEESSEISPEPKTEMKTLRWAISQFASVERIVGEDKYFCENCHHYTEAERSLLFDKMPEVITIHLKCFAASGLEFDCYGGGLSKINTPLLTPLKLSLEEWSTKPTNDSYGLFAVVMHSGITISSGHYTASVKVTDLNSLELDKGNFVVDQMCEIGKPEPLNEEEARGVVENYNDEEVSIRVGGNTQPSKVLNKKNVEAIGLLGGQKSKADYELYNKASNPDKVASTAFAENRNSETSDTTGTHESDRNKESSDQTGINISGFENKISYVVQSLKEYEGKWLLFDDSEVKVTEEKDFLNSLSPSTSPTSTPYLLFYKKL
Cytochrome P450 3A4 (Homo sapiens), sequence (P08684 whole entry, looked up): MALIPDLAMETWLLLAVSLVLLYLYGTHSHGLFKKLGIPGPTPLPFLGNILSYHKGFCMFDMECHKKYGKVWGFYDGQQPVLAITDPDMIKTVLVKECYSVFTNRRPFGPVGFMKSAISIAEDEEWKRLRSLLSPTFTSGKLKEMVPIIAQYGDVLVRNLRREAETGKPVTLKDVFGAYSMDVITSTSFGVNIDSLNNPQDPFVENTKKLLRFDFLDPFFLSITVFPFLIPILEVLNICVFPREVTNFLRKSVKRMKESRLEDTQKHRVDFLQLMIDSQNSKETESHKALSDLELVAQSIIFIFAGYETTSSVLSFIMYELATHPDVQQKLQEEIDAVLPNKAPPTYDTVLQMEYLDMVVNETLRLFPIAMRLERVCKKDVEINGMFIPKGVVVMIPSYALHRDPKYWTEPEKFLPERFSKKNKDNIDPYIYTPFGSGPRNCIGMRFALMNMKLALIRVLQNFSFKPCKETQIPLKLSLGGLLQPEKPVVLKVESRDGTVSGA
Glucocorticoid receptor (Homo sapiens), sequence (P04150 whole entry, looked up, the tested form may be a part): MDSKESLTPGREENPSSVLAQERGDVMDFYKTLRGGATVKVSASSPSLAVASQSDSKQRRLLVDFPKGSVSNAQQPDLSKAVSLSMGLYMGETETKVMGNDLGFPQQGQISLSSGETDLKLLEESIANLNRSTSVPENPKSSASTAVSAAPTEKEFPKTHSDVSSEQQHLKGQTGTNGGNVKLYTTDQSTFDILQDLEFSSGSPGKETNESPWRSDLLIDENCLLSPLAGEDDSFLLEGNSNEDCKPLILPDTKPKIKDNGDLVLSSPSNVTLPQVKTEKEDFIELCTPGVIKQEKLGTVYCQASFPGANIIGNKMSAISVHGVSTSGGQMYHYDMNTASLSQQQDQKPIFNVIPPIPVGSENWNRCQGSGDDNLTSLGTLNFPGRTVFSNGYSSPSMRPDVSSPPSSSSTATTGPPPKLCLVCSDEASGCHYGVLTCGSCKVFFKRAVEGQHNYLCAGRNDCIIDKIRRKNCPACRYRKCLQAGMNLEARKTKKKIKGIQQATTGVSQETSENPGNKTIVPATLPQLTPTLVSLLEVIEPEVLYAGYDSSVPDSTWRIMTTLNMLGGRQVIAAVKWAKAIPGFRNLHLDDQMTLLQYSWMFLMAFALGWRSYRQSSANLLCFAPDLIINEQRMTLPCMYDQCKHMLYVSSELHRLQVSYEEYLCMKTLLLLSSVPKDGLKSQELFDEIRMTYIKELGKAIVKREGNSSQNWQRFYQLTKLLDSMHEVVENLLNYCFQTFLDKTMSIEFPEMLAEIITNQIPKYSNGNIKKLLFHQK
3',5'-cyclic-AMP phosphodiesterase 4B (Homo sapiens), sequence (Q07343 whole entry, looked up): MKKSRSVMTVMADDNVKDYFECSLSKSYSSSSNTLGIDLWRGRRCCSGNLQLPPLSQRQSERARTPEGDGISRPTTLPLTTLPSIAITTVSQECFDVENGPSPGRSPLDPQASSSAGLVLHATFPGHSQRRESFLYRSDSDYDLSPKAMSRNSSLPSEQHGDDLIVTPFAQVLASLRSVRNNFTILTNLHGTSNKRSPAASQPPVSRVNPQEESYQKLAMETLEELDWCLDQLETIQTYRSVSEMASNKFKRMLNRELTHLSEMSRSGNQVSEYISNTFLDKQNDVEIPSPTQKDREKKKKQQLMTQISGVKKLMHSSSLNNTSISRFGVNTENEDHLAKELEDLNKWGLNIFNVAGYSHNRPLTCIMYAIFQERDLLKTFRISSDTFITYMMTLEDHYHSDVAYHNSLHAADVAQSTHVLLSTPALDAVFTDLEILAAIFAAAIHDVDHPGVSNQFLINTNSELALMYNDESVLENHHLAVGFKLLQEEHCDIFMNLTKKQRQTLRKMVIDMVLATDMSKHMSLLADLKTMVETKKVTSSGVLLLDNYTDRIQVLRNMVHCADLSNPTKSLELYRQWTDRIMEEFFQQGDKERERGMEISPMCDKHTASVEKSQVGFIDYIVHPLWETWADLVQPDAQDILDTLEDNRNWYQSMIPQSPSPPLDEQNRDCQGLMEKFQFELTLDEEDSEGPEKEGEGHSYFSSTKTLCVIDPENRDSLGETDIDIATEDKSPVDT
Lysosomal acid glucosylceramidase (Homo sapiens), sequence (P04062 whole entry, looked up): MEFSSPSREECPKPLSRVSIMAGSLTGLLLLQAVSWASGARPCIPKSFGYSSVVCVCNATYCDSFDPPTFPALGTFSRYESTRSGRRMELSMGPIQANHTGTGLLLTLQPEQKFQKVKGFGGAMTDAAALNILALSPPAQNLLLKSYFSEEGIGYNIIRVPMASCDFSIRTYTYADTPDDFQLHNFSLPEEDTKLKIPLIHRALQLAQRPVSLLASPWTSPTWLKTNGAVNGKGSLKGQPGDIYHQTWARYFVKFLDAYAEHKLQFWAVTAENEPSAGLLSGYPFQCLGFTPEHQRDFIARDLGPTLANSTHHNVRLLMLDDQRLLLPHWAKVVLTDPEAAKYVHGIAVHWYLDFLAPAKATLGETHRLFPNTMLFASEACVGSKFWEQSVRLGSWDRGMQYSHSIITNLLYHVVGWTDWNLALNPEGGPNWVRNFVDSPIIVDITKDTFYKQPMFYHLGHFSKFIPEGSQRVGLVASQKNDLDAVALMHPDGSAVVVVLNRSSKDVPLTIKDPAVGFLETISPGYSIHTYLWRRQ

O=S(=O)(c1ccccc1)N1CCC2(CCN(c3ncccn3)CC2)CC1
Potency [1]: > 11.4 µM
Potency [2]: inactive
activity change, negative = inhibition [3]: -15.7%
activity, negative = inhibition [4]: -15.6%
Potency [5]: > 46 µM
Potency [6]: inactive
Potency [7]: inactive
Potency [8]: inactive
outcome [9]: inactive

CCNc1ncc2nc(-c3cccc(C#N)c3)c(=O)n(C)c2n1
activity change, negative = inhibition [10]: 15.2%
Potency [2]: 2.51 µM (active)
activity, negative = inhibition [4]: 30%
Potency [11]: > 9.22 µM
Potency [5]: > 46 µM
Potency [7]: inactive
Potency [8]: inactive
outcome [9]: inactive

CN(C)C(=O)c1ccc(-c2nc(N(C)Cc3ccco3)c3ccccc3n2)cc1
activity change, negative = inhibition [10]: -14.5%
Potency [2]: 7.94 µM (active)
activity change, negative = inhibition [3]: 18.1%
activity, negative = inhibition [4]: 3.3%
Potency [11]: > 46 µM
Potency [5]: > 46 µM
Potency [6]: inactive
outcome [12]: inactive
Potency [13]: inactive
outcome [9]: inactive

O=c1c(-c2cccs2)nc2cncnc2n1C1CC1
activity change, negative = inhibition [10]: 0.545%
Potency [2]: 2.51 µM (active)
activity change, negative = inhibition [3]: -2.79%
activity, negative = inhibition [4]: -5.35%
Potency [11]: > 9.22 µM
Potency [5]: > 46 µM
Potency [6]: inactive
Potency [8]: inactive
outcome [9]: inactive

c1ccc(-c2ccc(N3CCCC4(CCNCC4)C3)cc2)cc1
activity change, negative = inhibition [10]: 9.27%
Potency [2]: 10 µM (active)
activity, negative = inhibition [4]: -2.12%
Potency [5]: > 46 µM
Potency [7]: inactive
Potency [8]: inactive
outcome [9]: inactive

CS(=O)(=O)N1CCC2(CCCN(C(=O)Nc3cccc(F)c3)C2)CC1
activity change, negative = inhibition [10]: 3.4%
Potency [2]: inactive
activity change, negative = inhibition [3]: 10.8%
activity, negative = inhibition [4]: -4.84%
Potency [5]: > 46 µM
Potency [6]: inactive
Potency [7]: inactive
Potency [8]: inactive
outcome [9]: inactive

Cn1cccc1C(=O)N1CCC[C@@]2(CCN(Cc3nccs3)C2)C1
activity change, negative = inhibition [10]: -4.63%
Potency [2]: inactive
activity change, negative = inhibition [3]: 12.5%
activity, negative = inhibition [4]: 9.2%
Potency [5]: > 46 µM
Potency [6]: inactive
Potency [7]: inactive
Potency [8]: inactive
outcome [9]: inactive

COC(=O)N1CCC2(CCN(C(=O)Nc3cccc(F)c3)CC2)CC1
activity change, negative = inhibition [10]: -21.3%
Potency [2]: 12.6 µM (active)
activity change, negative = inhibition [3]: -11.6%
activity, negative = inhibition [4]: 22.8%
Potency [5]: > 46 µM
Potency [6]: inactive
Potency [7]: inactive
outcome [9]: inactive

COc1ccc(Oc2ncc3nc(-c4ccccc4)c(=O)n(Cc4cccs4)c3n2)cc1
activity change, negative = inhibition [10]: -8.46%
activity change, negative = inhibition [3]: -1.01%
activity, negative = inhibition [4]: -3.78%
Potency [11]: > 9.22 µM
Potency [5]: > 46 µM
Potency [6]: inactive
Potency [7]: inactive
outcome [9]: inactive

COc1ccc(-n2c(=O)c(C)nc3cnc(Nc4ccccc4)nc32)cc1
activity change, negative = inhibition [10]: -25%
Potency [2]: 5.01 µM (active)
activity change, negative = inhibition [3]: 0.929%
activity, negative = inhibition [4]: -5.94%
Potency [11]: > 9.22 µM
Potency [5]: > 46 µM
Potency [6]: inactive
Potency [7]: inactive
Potency [8]: inactive
outcome [9]: inactive

COc1ccc(Oc2ncc3nc(-c4cccs4)c(=O)n(Cc4cccs4)c3n2)cc1
Potency [1]: > 11.4 µM
activity change, negative = inhibition [3]: -3.5%
Potency [11]: > 9.22 µM
Potency [5]: > 46 µM
Potency [6]: inactive
Potency [7]: inactive
Potency [14]: 3.16 µM (active)
outcome [9]: inactive

O=c1c(-c2ccc(Cl)cc2)nc2cnc(N3CCOCC3)nc2n1C1CC1
activity change, negative = inhibition [10]: 6.61%
Potency [2]: 1.26 µM (active)
activity change, negative = inhibition [3]: -4.43%
activity, negative = inhibition [4]: 26.7%
Potency [11]: > 9.22 µM
Potency [5]: > 46 µM
Potency [6]: inactive
Potency [7]: inactive
outcome [9]: inactive

O=C(c1cnccn1)N1CCC2(CC1)CCN(c1ncccn1)CC2
activity change, negative = inhibition [10]: -5.54%
Potency [2]: inactive
activity change, negative = inhibition [3]: 6.93%
activity, negative = inhibition [4]: -9.82%
Potency [5]: > 46 µM
Potency [6]: inactive
Potency [7]: inactive
Potency [15]: inactive
Potency [8]: 7.94 µM (active)
outcome [9]: inactive

COc1ccc(C(=O)N2CCC3(CCN(C(=O)Nc4cccc(C#N)c4)CC3)CC2)cc1
Potency [1]: > 11.4 µM
activity, negative = inhibition [4]: -23.9%
Potency [5]: > 46 µM
outcome [9]: inactive

CC(C)NC(=O)N1CC[C@@]2(CCCN(C(=O)c3ccco3)C2)C1
activity change, negative = inhibition [10]: -6.33%
activity change, negative = inhibition [3]: 5.58%
activity, negative = inhibition [4]: 8.1%
Potency [5]: > 46 µM
Potency [6]: inactive
Potency [7]: inactive
outcome [9]: inactive

O=C(Nc1cccc(F)c1)N1CCCC2(CCN(C(=O)c3cccc(F)c3)CC2)C1
Potency [1]: > 11.4 µM
activity, negative = inhibition [4]: -9.43%
Potency [5]: > 46 µM
Potency [6]: inactive
outcome [9]: inactive

Cc1noc(C)c1-c1nc(Nc2ccccc2)c2ccccc2n1
activity change, negative = inhibition [10]: -13.6%
Potency [2]: 0.251 µM (active)
activity change, negative = inhibition [3]: -11.8%
activity, negative = inhibition [4]: -8.68%
Potency [11]: > 46 µM
Potency [5]: > 46 µM
Potency [6]: inactive
Potency [15]: 6.31 µM (active)
Potency [8]: inactive
Potency [13]: inactive
outcome [9]: inactive

COCCNc1nc(-c2ccccc2C(F)(F)F)nc2ccccc12
activity change, negative = inhibition [10]: -4.03%
Potency [2]: 1.26 µM (active)
activity change, negative = inhibition [3]: 5.96%
activity, negative = inhibition [4]: 15.8%
Potency [11]: > 46 µM
Potency [5]: > 46 µM
Potency [6]: inactive
Potency [8]: inactive
Potency [13]: inactive
outcome [9]: inactive
